# Measurements as given in PubChem BioAssay (NCATS).
# Records with an inconclusive call do not appear. A call without a number means that no potency is given here. Unmarked numbers belong to inactive results. Calls of active or inactive are those of the source. Calls follow the shape of the dose curve; as a rule, active = well fitted inhibition curve with a large enough effect; inconclusive = small, poorly fitted or top-dose-only effect; inactive = no such curve, though single readings can be large or run the other way.
# Target: M-phase phosphoprotein 8 (Homo sapiens) (UniProt Q99549)
# Sequence (Q99549 whole entry, looked up): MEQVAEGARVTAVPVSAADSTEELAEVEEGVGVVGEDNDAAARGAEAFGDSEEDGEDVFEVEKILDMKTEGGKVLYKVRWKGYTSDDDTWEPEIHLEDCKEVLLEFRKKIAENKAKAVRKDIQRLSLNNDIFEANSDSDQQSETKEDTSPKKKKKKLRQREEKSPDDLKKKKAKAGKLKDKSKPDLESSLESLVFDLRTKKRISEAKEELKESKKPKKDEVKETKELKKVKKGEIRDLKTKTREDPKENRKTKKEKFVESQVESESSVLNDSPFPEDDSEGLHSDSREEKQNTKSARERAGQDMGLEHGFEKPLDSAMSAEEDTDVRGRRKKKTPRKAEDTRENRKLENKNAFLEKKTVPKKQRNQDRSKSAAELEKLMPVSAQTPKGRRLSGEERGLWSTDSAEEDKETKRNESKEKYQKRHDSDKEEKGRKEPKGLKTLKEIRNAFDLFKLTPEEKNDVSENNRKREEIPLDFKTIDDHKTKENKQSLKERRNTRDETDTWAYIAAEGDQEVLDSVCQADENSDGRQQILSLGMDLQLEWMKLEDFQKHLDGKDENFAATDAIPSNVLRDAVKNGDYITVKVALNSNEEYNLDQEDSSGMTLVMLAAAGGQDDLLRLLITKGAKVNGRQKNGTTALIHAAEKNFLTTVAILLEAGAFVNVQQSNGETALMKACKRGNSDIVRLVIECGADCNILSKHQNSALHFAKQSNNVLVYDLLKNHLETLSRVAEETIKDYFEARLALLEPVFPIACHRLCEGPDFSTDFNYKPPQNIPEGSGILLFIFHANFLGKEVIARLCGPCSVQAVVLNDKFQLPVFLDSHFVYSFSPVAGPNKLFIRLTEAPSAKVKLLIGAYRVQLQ
# Test: qHTS Validation Assay for Inhibitors for MPP8 Chromodomain Interactions with Methylated Histone Tails (AID 488949); also: nearly all actives have a fitted effect of over 55% in size; as to activity change, negative = inhibition: top concentration of the series differs between compounds
# Conditions: AlphaScreen MPP8 binding to H3K9me3 peptide; series mostly up to 57.1 µM; activity change, negative = inhibition: at the top concentration
# From the text: As our understanding of epigenetics expands, it is becoming clear that players in this field are potential targets for drug development. This area of epigenetic therapy has established applications for the treatment of cancer and neurological diseases. We have been involved in this field for a number of years and have performed high-throughput screens to identify the first small molecule inhibitors of protein methyltransferases. These methyltransferases target multiple substrates, and thus regulate many arms of an epigenetic pathway. The methylation of different substrates often generates docking sites for effector proteins that harbor binding domains (chromo, tudor, PHD, MBT and ANK repeats). It has been proposed that the binding sites generated for different proteins by these post-translational modifcations mediate downstream effects on chromatin. Consistent with this theory, di- and tri-methylation of histone H3K9 facilitates the binding of heterochromatin protein HP1. The HP1 protein harbors a chromodomain that is responsible for the methyl-dependent interaction between HP1 and lysine 9 of histone H3. HP1 was first described in flies as a heterochromatin associated protein that can regulate gene silencing. It harbors a chromodomain that binds H3K9me3. In addition, it harbors a chromoshadow domain that interacts with a large number of proteins that are involved in heterochromatin formation and gene repression. There are three highly related HP1 isoforms. All three variants are associated with pericentric heterochromatin and it is not clear whether they have specific or redundant functions. MPP8 is also involved in the repression of gene in euchromatic regions (unpublished data) and like HP1 its chromodomain binds H3K9me3. MPP8 harbors an ankyrin repeat region that is likely involved in binding and recruiting interacting proteins with transcriptional repressive function, much like the chromoshadow domain of HP1 does. We hypothesize that by inhibiting specific protein-protein interactions we will be able to develop compounds that block a single arm of an epigenetic pathway. The specificity attained by blocking a single protein-protein interaction will be far greater than that attained by blocking the enzyme that regulates one of many interactions. Low-affinity protein-protein interactions (Kd in the single- to double-digit micromolar range) such as those discussed here have been very difficult to assay by traditional techniques such as fluorescence polarization or fluorescence resonance energy transfer. We have developed a sensitive chemiluminescence-based assay (Quinn, et al. 2009), which serves as the starting point for this project. The following is a validation assay to identify lead compounds that can block methyl-dependent protein-protein interactions (specifically MPP8), which can be used as probes to analyze these methyl-driven interactions and perhaps even developed into targeted epigenetic therapies. Assay Provider: Mark T. Bedford, MD Anderson Screening Center PI: Austin, C.P. Screening Center: NIH Chemical Genomics Center [NCGC]
# To each well, 2 uL of MPP8 protein (final 50 nM) and 1 uL biotinylated histone peptide trimethylated at Lys9 [b-H3(1-18)K9me3] (final 50 nM) was added in 1x PBS buffer, pH 7.4, containing 0.01% Tween-20 using a nanoliter dispenser. Formation of a protein-peptide complex proceeded at room temperature for 30 min. A Kalypsys pin-tool was employed to transfer 23 nL of library compound solution in DMSO to each well. Aurintricarboxylic acid (ATA) was used as an intraplate control with a 12-point titration in duplicate. Following a 30 min incubation of the protein-peptide complex with compounds at room temperature, a mixture of 40 ug/mL each streptavidin-coated donor and nickel chelate acceptor AlphaScreen beads (final 10 ug/mL) was added in a 1 uL dispense for a final volume of 4 uL. Plates were incubated protected from the light for 30 min at room temperature. […]
# Potency is read from the fitted curve at half-maximal effect.
SMILES,"activity change, negative = inhibition",Potency
CCN(CC)CCn1c(=O)c(Cc2ccc(OC)cc2)nc2ccccc21,-6.74%,–
CC(C)(C)NC(=O)[C@H]1CC[C@H]2[C@@H]3CC[C@H]4NC(=O)C=C[C@]4(C)[C@H]3CC[C@]12C,3.67% [at 114 µM],–
CC1CC2C3CCC4=CC(=O)C=C[C@]4(C)[C@@]3(F)[C@@H](O)C[C@]2(C)[C@@]1(O)C(=O)CO (stereo partly specified),-5.51%,–
Cc1ccc(S(=O)(=O)N[C@@H](Cc2ccccc2)C(=O)CCl)cc1,–,inactive
NC(=O)c1ccc2[nH]ccc2c1,-2.42%,–
CCN1CCCC1CNC(=O)c1cc(S(N)(=O)=O)ccc1OC (stereo unspecified),–,inactive
CCCCS(=N)(=O)CCC(N)C(=O)O (stereo unspecified),–,inactive
COc1cc2ncnc(Nc3cccc(Cl)c3)c2cc1OC,–,inactive
CC(C)NCC(O)c1ccc(NS(C)(=O)=O)cc1 (stereo unspecified),–,inactive
CC(=O)[C@H]1CC[C@H]2[C@@H]3CCC4=CC(=O)CC[C@]4(C)[C@H]3CC[C@]12C,–,inactive
N[C@@H](Cc1ccc(O)c(O)c1)C(=O)O,–,7.52 µM (active)
NC(=O)c1cccc(N)c1,–,inactive
COc1cc2nc(N3CCCN(C)CC3)nc(NC3CCN(Cc4ccccc4)CC3)c2cc1OC,-0.123%,–
CCN(CC)CC#CCOC(=O)C(O)(c1ccccc1)C1CCCCC1 (stereo unspecified),–,inactive
O=C(O)C1CCCN(CCC=C(c2ccccc2)c2ccccc2)C1 (stereo unspecified),–,inactive
OCc1ccc(-c2nn(Cc3ccccc3)c3ccccc23)o1,–,25.1 µM (active)
